About 4,000 (1%) of roughly 390,000 compounds were called active. Another 7% or so got no clear call; they are omitted. Calls follow the shape of the dose curve; as a rule, active = well fitted inhibition curve with a large enough effect; inconclusive = small, poorly fitted or top-dose-only effect, or another doubt; inactive = no such curve, though single readings can be large or run the other way. The full list was thinned out, with actives kept by preference.
Molecular target: DNA polymerase iota (Homo sapiens) (UniProt Q9UNA4)
Sequence (Q9UNA4 whole entry, looked up): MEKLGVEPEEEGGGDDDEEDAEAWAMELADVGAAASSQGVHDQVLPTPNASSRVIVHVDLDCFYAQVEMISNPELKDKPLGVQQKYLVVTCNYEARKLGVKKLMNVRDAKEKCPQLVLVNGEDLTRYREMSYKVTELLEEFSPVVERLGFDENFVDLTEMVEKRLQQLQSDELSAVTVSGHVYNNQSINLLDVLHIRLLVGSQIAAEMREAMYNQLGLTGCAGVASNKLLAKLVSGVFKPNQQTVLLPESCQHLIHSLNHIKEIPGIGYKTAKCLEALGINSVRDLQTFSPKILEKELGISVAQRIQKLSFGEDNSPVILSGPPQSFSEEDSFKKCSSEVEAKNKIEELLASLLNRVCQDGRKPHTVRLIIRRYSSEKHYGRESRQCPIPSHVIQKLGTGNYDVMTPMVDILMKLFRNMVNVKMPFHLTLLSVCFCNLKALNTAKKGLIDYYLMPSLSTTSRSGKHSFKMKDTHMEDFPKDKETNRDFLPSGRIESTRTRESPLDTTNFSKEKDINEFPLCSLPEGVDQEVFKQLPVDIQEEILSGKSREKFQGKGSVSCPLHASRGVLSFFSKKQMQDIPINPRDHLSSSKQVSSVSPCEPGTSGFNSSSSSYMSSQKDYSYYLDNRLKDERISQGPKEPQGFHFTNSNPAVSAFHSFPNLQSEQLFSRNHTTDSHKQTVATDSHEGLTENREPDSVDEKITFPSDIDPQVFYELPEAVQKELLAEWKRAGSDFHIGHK
Test: qHTS for Inhibitors of Polymerase Iota
Details: Pol iota fluorescent replication assay, 10 min; series mostly up to 115 µM; activity, negative = inhibition: at the top concentration
Text: DNA polymerases, such as Pol iota, are specifically involved in DNA repair. Pol iota specifically plays an important role in translesion synthesis, where the normal high-fidelity DNA polymerases cannot proceed and DNA synthesis stalls. […] Thus, while pol eta's (and most likely iota's) normal function is to protect humans against the deleterious consequences of DNA damage, under certain conditions they can have deleterious effects on human health. As a consequence, we propose to utilize a high throughput replication assay to identify small molecule inhibitors of pol iota.
In a collaboration between the National Institute of Child Health & Human Development (NICHD) and NIH Chemical Genomics Center, a high-throughput, fluorescent screen was developed to screen the NIH Molecular Libraries Small Molecule Repository (MLSMR). This screen is used to identify inhibitors of pol iota.
NIH Chemical Genomics Center [NCGC]
NIH Molecular Libraries Probe Centers Network [MLPCN]
Assay Submitter (PI): Roger Woodgate, NICHD)
Three microliters of reagents (buffer in column 3 and 4 as negative control and 10 nM Pol iota in columns 1, 2, and 5-48) will be dispensed into 1,536-well black solid-bottomed plate. Compounds (23 nL) will be transferred via Kalypsys pin tool equipped with 1536-pin array. The plates will then be incubated for 15 min at room temperature, and 1 µL substrate (50 nM final concentration) will be added to start the reaction and kinetically read twice at 0 min and 10 min on the Viewlux reader.
Potency is read from the fitted curve at half-maximal effect.

SMILES	activity, negative = inhibition	Potency
CCCCc1nn2c(=O)cc(COC(=O)c3cccc(NC(=O)COc4ccccc4)c3)nc2s1	16.1% (inactive)	
CC(CCCc1ccccc1)NC(=O)c1nn(-c2ccc(Cl)cc2)nc1CO (centres undefined)	0.647% (inactive)	
Cc1ccc(S(=O)(=O)CCC(=O)OCC(=O)N(C)C2CCS(=O)(=O)C2)cc1 (centres undefined)	22.2% (inactive)	
COc1ccc(Cn2c(O)c(/C=C3/C=CC=N3)c(=O)[nH]c2=O)cc1	-9.71% (inactive)	
Cc1cc(/C=C2\SC(=O)N(C)C2=O)c(C)n1-c1cccc(C(=O)O)c1		17.8 µM (active)
Cc1ccc(S(=O)(=O)N2CCCc3cc(NS(=O)(=O)c4cc(C)ccc4C)ccc32)cc1	12.8% (inactive)	
CN(C)c1ccc(/C=C/c2sc3ccccc3[n+]2C)cc1		79.4 µM (active)
CCc1nc2cccnc2n1-c1ccc(CC(=O)Nc2c(C)cccc2C)cc1	7.57% (inactive)	
C=CC1C(OC2OC(CO)C(O)C(O)C2O)OC=C(C(=O)OC)C1CC1CC(=O)CC(CC(=O)CCc2ccc(O)cc2)O1 (centres undefined)	20% (inactive)	
COC(=O)c1cc(NC(=O)c2cnc(SC)nc2-c2ccccc2)cc(C(=O)OC)c1	29.1% (inactive)	
CN(C)c1cccc2ccccc12	14.8% (inactive)	
CCOC(=O)c1c(S(=O)(=O)N2CCCC(C(=O)NCc3ccc(F)cc3)C2)c(C)n(CC)c1C (centres undefined)	6.16% (inactive)	
CC1C(=O)Nc2ccc(S(=O)(=O)N3CCN(c4ccccc4F)CC3)cc2NC1=O (centres undefined)	32% (inactive)	
CN(Cc1ccccc1)c1ccc(/C=C/c2ccnc3ccccc23)cc1	0.933% (inactive)	
COc1cccc(CNC(=O)c2ccc3c(c2)sc2nc(-c4cccc(OC)c4)cn23)c1	1.33% (inactive)	
COc1ccc(-c2cc(C(=O)NCc3cc(OC)c(OC)c(OC)c3)[nH]n2)cc1	10.4% (inactive)	
CCOC(=O)c1c(C)[nH]c(C)c1S(=O)(=O)N(C)CC(=O)N1CCN(c2ccccc2)CC1	15.1% (inactive)	
Cc1cc[n+](C2CCCCC2)cc1	41.1% (inactive)	
O=C(NC1=CC(=O)c2ccccc2C1=O)c1ccccc1		3.55 µM (active)
O=c1nc2s/c(=C\c3ccco3)c(=O)n2nc1Cc1ccccc1		7.94 µM (active)
CC(C)Oc1ccc(CNC(=O)C2CCN(c3nc4ccccc4n(C)c3=O)CC2)cc1	29.1% (inactive)	
O=C(Nc1ccccc1Cl)/C(Cl)=C(\Cl)S(=O)c1ccccc1 (centres undefined)		12.6 µM (active)
CN(C)NC(=O)C(NC(=O)c1ccc(N)cc1)C12CC3CC(CC(C3)C1)C2 (centres undefined)		35.5 µM (active)
COc1ccc(N=C2SC(C(=O)Nc3ccc(F)cc3)CC(=O)N2C)cc1 (centres undefined)	95.7% (inactive)	
O=C(NC(=S)Nc1ccc(Cl)c(C(=O)O)c1)c1cncc(Br)c1	-13.8% (inactive)	

SMILES	activity, negative = inhibition	Potency
O=C1C(Cl)=C(Oc2ccccc2)C(=O)c2ccccc21		1.78 µM (active)
COc1ccc(Cl)cc1NC(=O)CCS(=O)(=O)c1ccc(Br)cc1		56.2 µM (active)
COc1ccc(CCC(=O)OCC(=O)Nc2ccc(C)c(S(=O)(=O)N(C)C)c2)cc1		89.1 µM (active)
COc1ccc(-c2cn3nc(N4CCCC(C(=O)NCCCOC(C)C)C4)sc3n2)cc1 (centres undefined)	23.1% (inactive)	
COc1cc2nc(C#Cc3nc4cc(OC)c(OC)cc4[nH]3)[nH]c2cc1OC	36.6% (inactive)	
CC1CCN(C(=O)CCc2nnc3ccc(NCc4ccco4)nn23)CC1	19.1% (inactive)	
COc1ccccc1C(=O)Nc1c(C(=O)Nc2ccc(C)cc2)oc2ccccc12	22.7% (inactive)	
CCOC(=O)c1c(NC(=O)Cc2coc3ccc(CC)cc23)sc2c1CCC2	20.1% (inactive)	
Cc1cc(C)cc(OCC(=O)Nc2c(C(=O)c3ccccc3)oc3ccccc23)c1	13.4% (inactive)	
Brc1nc2ncnc(NCc3ccco3)c2[nH]1	-12.7% (inactive)	
Cc1cc(C)cc(NS(=O)(=O)c2ccc3[nH]cc(C(=O)N4CCCCC4)c(=O)c3c2)c1	-3.74% (inactive)	
CN(C(=N)N)c1ccc(/C=C2\C=Cc3ccccc32)cc1	4.23% (inactive)	
CSc1ccccc1-c1nnc(NC(=O)c2ccc3c(c2)OCCO3)o1	-15.2% (inactive)	
CCC(=O)Nc1cccc(C(=O)OCc2cc(=O)n3nc(CC)sc3n2)c1	22.1% (inactive)	
COc1ccc(CNC(=O)c2cc3c(-c4ccccc4F)nn(C)c3s2)c(OC)c1	-0.744% (inactive)	
CC1(C)CC(=O)C(N=Nc2ccc(S(=O)(=O)N3CCCCCC3)cc2)=C(O)C1	9.92% (inactive)	
COc1ccc(CNC(=O)CC2Oc3ccc(C)cc3NC2=O)cc1 (centres undefined)	15.5% (inactive)	
COc1ccc(NC(=O)Nc2cccc(-c3noc(C)n3)c2)cc1	3.68% (inactive)	
Cc1ccc(-c2nc(Cn3c(=O)cc(-c4ccccc4)c4c(C)nn(C)c43)c(C)o2)cc1	-6.95% (inactive)	
Cc1cc(/C=N/NC(=O)CC2(C)OCCO2)c(C)n1-c1ccc(Cl)c(Cl)c1	3.54% (inactive)	
CCOc1ccccc1CNC(=O)c1ccc(-n2c(C)cc3c2CCC(C)C3)cc1 (centres undefined)	1.98% (inactive)	
CCc1nc2cccnc2n1-c1ccc(C(=O)O)cc1		25.1 µM (active)
O=C(CN1CCSc2ccccc21)N1CCN(c2ccccc2)CC1	5.88% (inactive)	
CC(=O)Nc1ccc(S(=O)(=O)NC2(C(F)(F)F)C(=O)NC(C)=C2C#N)cc1 (centres undefined)		22.4 µM (active)

Source: PubChem BioAssay AID588590 (National Center for Advancing Translational Sciences (NCATS), 2011)
